# Laboratory results from PubChem BioAssay (NCATS).
# Records with an inconclusive call do not appear. A call without a number means that no potency is given here. Calls of active or inactive are those of the source. Calls come from the whole dose curve; as a rule, active = well fitted inhibition curve with a large enough effect; inconclusive = small, poorly fitted or top-dose-only effect; inactive = flat fitted curve, though single readings scatter.
# Target: Glutathione peroxidase 1 (Homo sapiens) (UniProt P07203)
# Sequence (P07203 whole entry, looked up): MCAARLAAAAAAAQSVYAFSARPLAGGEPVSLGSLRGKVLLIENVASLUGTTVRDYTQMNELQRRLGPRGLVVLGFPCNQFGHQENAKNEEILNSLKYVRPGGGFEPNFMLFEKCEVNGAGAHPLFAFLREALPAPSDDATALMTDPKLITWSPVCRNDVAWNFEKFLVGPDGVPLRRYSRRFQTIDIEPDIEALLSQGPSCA
# Test: Primary qHTS Assay for Inhibitors of Recombinant Selenoprotein Glutathione Peroxidase 1 (GPX1) (AID 1845191); note: nearly all actives have a fitted effect of over 65% in size
# Details: recombinant GPX1, GR-coupled NADPH fluorescence, 15 min; series mostly up to 48.8 µM
# Summary of the method: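 Recombinant GPX1 (10 nM final) was preincubated with compound for 30 min at room temperature, then reacted with 1 mM GSH, 0.5 mM CHP, 0.5 mM NADPH and 100 nM glutathione reductase; NADPH fluorescence (340/450 nm) was read at 0 and 15 min.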
# Potency is the fitted concentration of half-maximal effect.
row,Compound,Potency
1,COc1ccc(-c2ccc3c(N4CCOCC4C)nc(N4CCOCC4C)nc3n2)cc1CO (stereo not given),18 µM (active)
2,O=C(NCCN1CCOCC1)c1cc2c(Oc3ccc(NC(=O)C4(C(=O)Nc5ccc(F)cc5)CC4)cc3)ccnc2[nH]1,inactive
3,C=C[C@@]1(C)C=C2C(=O)C(O)=C3[C@](C)(C(=O)O)CC[C@@H]4C[C@]34[C@]2(O)C(=O)C1,inactive
4,CCc1cccc(CC)c1-n1c(C=C(C)C)c(C(=O)N2CCNCC2)cc(-c2nc(-c3ccc(C(F)(F)F)cc3)cs2)c1=O,inactive
5,CCc1cc2c(cc1CC)CC(NCC(O)c1ccc(O)c3[nH]c(=O)ccc13)C2 (stereo not given),inactive
6,COCC(=O)NC/C=C/c1ccc2ncnc(Nc3ccc(Oc4ccc(C)nc4)c(C)c3)c2c1,inactive
7,O=C(c1c(F)ccc(NS(=O)(=O)N2CC[C@@H](F)C2)c1F)c1c[nH]c2ncc(-c3cnc(C4CC4)nc3)cc12,inactive
8,CN1CCN(c2ccc(-c3cccc(CN4CCOCC4)c3)cc2NC(=O)c2c[nH]c(=O)cc2C(F)(F)F)CC1,inactive
9,CCNC(=O)C#Cc1ccc2c(C(=Nc3ccc(CN(C)C)cc3)c3ccccc3)c(O)[nH]c2c1,inactive
10,CC(CCC1(O)OC2CC3C4CC=C5C[C@@H](O[C@@H]6O[C@H](CO)[C@@H](O[C@@H]7O[C@@H](C)[C@H](O)[C@@H](O)[C@H]7O)[C@H](O)[C@H]6O[C@@H]6O[C@@H](C)[C@H](O)[C@@H](O)[C@H]6O)CC[C@]5(C)C4CC[C@]3(C)[C@@]2(O)[C@@H]1C)CO[C@@H]1O[C@H](CO)[C@@H](O)[C@H](O)[C@H]1O (stereo not given in full),inactive
